PubChem BioAssay AID1159580 (chemical genetic matrix, 2015)
Hit rate of the full screen: of about 5,500 compounds, about 2,000 (36%) were called active. Another 18% or so got no clear call; they are omitted. No stated cut-off is given here; in the data, active means normalized growth mostly below about 0.91 (no sharp cut-off); inconclusive means no clear call, values can overlap the other calls; inactive means mostly above about 0.92. The list shows a part of the results.

Test: chemical genetic growth profiling, strain panel (AID 1159580);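 further: tested at 20 µM; growth read once vehicle control cultures reached saturation at 30 °C; 1 = growth at the plate median or of vehicle wells; lower values mean less growth of the strain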
Conditions: growth OD

Measured: normalized growth

COc1cc(-c2coc3cc(OC)c(OC)c(OC)c3c2=O)cc(OC)c1OC
inactive: S. cerevisiae deletion strains, locus YJR066W, strain TOR1, active compounds read low 0.99 | S. cerevisiae deletion strains, locus YJR075W, strain HOC1, active compounds read low 0.975 | S. cerevisiae deletion strains, locus YKL009W, strain mrt4, active compounds read low 0.98 | S. cerevisiae deletion strains, locus YKL068W, active compounds read low 0.988 | S. cerevisiae deletion strains, locus YKL085W, strain MDH1 (second series), active compounds read low 0.973 | S. cerevisiae deletion strains, locus YKL085W, strain MDH1, active compounds read low 0.973 | S. cerevisiae deletion strains, locus YKL160W, strain elf1, active compounds read low 0.994 | S. cerevisiae deletion strains, locus YKR001C, strain vps1, active compounds read low 1.02 | S. cerevisiae deletion strains, locus YKR026C, strain gcn3, active compounds read low 0.997 | S. cerevisiae deletion strains, locus YKR091W, strain srl3, active compounds read low 1 | S. cerevisiae deletion strains, locus YLL001W, strain dnm1, active compounds read low 0.96 | S. cerevisiae deletion strains, locus YLL026W, active compounds read low 0.996 | S. cerevisiae deletion strains, locus YLL041C, strain sdh2, active compounds read low 0.996 | S. cerevisiae deletion strains, locus YLR027C, strain aat2, active compounds read low 1.01 | S. cerevisiae deletion strains, locus YLR039C, strain RIC1, active compounds read low 1 | S. cerevisiae deletion strains, locus YLR058C, strain SHM2, active compounds read low 0.99 | S. cerevisiae deletion strains, locus YLR102C, strain apc9, active compounds read low 1 | S. cerevisiae deletion strains, locus YLR113W, strain HOG1, active compounds read low 0.98 | S. cerevisiae deletion strains, locus YLR221C, strain rsa3, active compounds read low 0.997 | S. cerevisiae deletion strains, locus YLR258W, strain gsy2, active compounds read low 0.989 | S. cerevisiae deletion strains, locus YLR262C, strain YPT6 (second series), active compounds read low 0.972 | S. cerevisiae deletion strains, locus YLR262C, strain YPT6, active compounds read low 1.01 | S. cerevisiae deletion strains, locus YLR268W, strain sec22, active compounds read low 1.03 | S. cerevisiae deletion strains, locus YLR320W, strain mms22, active compounds read low 1.01 | S. cerevisiae deletion strains, locus YLR330W, strain CHS5, active compounds read low 0.998 | S. cerevisiae deletion strains, locus YLR342W, strain FKS1 (second series), active compounds read low 1.08 | S. cerevisiae deletion strains, locus YLR342W, strain FKS1, active compounds read low 1.01 | S. cerevisiae deletion strains, locus YLR357W, strain rsc2, active compounds read low 0.953 | S. cerevisiae deletion strains, locus YLR370C, strain arc18, active compounds read low 0.997 | S. cerevisiae deletion strains, locus YLR371W, strain rom2, active compounds read low 1.01 | S. cerevisiae deletion strains, locus YLR384C, strain iki3, active compounds read low 0.982 | S. cerevisiae deletion strains, locus YLR418C, strain cdc73, active compounds read low 0.984 | S. cerevisiae deletion strains, locus YML016C, strain PPZ1, active compounds read low 1 | S. cerevisiae deletion strains, locus YML032C, strain rad52, active compounds read low 1.01 | S. cerevisiae deletion strains, locus YML120C, strain ndi1, active compounds read low 0.997 | S. cerevisiae deletion strains, locus YML124C, strain tub3, active compounds read low 0.989 | S. cerevisiae deletion strains, locus YMR058W, strain fet3, active compounds read low 1.01 | S. cerevisiae deletion strains, locus YMR078C, strain ctf18, active compounds read low 1.01 | S. cerevisiae deletion strains, locus YMR125W, strain sto1, active compounds read low 0.992 | S. cerevisiae deletion strains, locus YMR129W, active compounds read low 0.989 | S. cerevisiae deletion strains, locus YMR205C, strain PFK2, active compounds read low 1.01 | S. cerevisiae deletion strains, locus YMR223W, strain ubp8, active compounds read low 0.998 | S. cerevisiae deletion strains, locus YMR231W, strain pep5, active compounds read low 0.987 | S. cerevisiae deletion strains, locus YMR307W, strain GAS1, active compounds read low 1.13 | S. cerevisiae deletion strains, locus YNL067W, strain RPL9B, active compounds read low 0.973 | S. cerevisiae deletion strains, locus YNL071W, strain lat1, active compounds read low 1 | S. cerevisiae deletion strains, locus YNL183C, strain NPR1, active compounds read low 0.984 | S. cerevisiae deletion strains, locus YNL209W, strain ssb2, active compounds read low 1 | S. cerevisiae deletion strains, locus YNL233W, strain BNI4, active compounds read low 0.982 | S. cerevisiae deletion strains, locus YNL248C, strain rpa49, active compounds read low 0.983 | S. cerevisiae deletion strains, locus YNL250W, strain rad50, active compounds read low 0.944 | S. cerevisiae deletion strains, locus YNL271C, strain bni1, active compounds read low 0.995 | S. cerevisiae deletion strains, locus YNL298W, strain CLA4, active compounds read low 0.996 | S. cerevisiae deletion strains, locus YNL307C, strain MCK1, active compounds read low 1 | S. cerevisiae deletion strains, locus YNL322C, strain KRE1 (second series), active compounds read low 0.998 | S. cerevisiae deletion strains, locus YNR049C, strain mso1, active compounds read low 1 | S. cerevisiae deletion strains, locus YNR052C, strain pop2, active compounds read low 0.977 | S. cerevisiae deletion strains, locus YOL012C, strain htz1 1.11 | S. cerevisiae deletion strains, locus YOL147C, strain pex11, active compounds read low 0.998 | S. cerevisiae deletion strains, locus YOR001W, strain rrp6, active compounds read low 0.997 | S. cerevisiae deletion strains, locus YOR061W, strain CKA2, active compounds read low 1.01 | S. cerevisiae deletion strains, locus YOR069W, strain VPS5, active compounds read low 0.989 | S. cerevisiae deletion strains, locus YOR070C, strain gyp1, active compounds read low 0.991 | S. cerevisiae deletion strains, locus YOR080W, strain dia2, active compounds read low 0.995 | S. cerevisiae deletion strains, locus YOR083W, strain WHI5, active compounds read low 0.996 | S. cerevisiae deletion strains, locus YOR106W, strain vam3, active compounds read low 0.988 | S. cerevisiae deletion strains, locus YOR136W, strain idh2, active compounds read low 0.993 | S. cerevisiae deletion strains, locus YOR144C, strain elg1, active compounds read low 0.997 | S. cerevisiae deletion strains, locus YOR184W, strain ser1, active compounds read low 1.08 | S. cerevisiae deletion strains, locus YOR231W, strain MKK1, active compounds read low 1.04 | S. cerevisiae deletion strains, locus YOR265W, strain rbl2, active compounds read low 1.01 | S. cerevisiae deletion strains, locus YOR270C, strain vph1, active compounds read low 1.01 | S. cerevisiae deletion strains, locus YOR290C, strain snf2, active compounds read low 1.01 | S. cerevisiae deletion strains, locus YOR316C, strain cot1, active compounds read low 0.99 | S. cerevisiae deletion strains, locus YPL051W, strain arl3, active compounds read low 0.994 | S. cerevisiae deletion strains, locus YPL055C, strain LGE1, active compounds read low 1.03 | S. cerevisiae deletion strains, locus YPL078C, strain atp4, active compounds read low 0.998 | S. cerevisiae deletion strains, locus YPL106C, strain sse1, active compounds read low 0.984 | S. cerevisiae deletion strains, locus YPL240C, strain hsp82, active compounds read low 1 | S. cerevisiae deletion strains, locus YPL256C, strain CLN2, active compounds read low 1.03 | S. cerevisiae deletion strains, locus YPR119W, strain clb2, active compounds read low 0.975 | S. cerevisiae deletion strains, locus YPR141C, strain kar3, active compounds read low 0.972 | S. cerevisiae deletion strains, locus YPR163C, strain tif3, active compounds read low 1 | S. cerevisiae deletion strains, locus YPR167C, strain met16, active compounds read low 0.995 | S. cerevisiae deletion strains, strain wtn01, active compounds read low 1.03 | S. cerevisiae strains, strain wild type, active compounds read low 1.02
